In PubChem BioAssay (EPA / NIEHS):
Calls of active or inactive are those of the source. The calls were made as follows: active = hit-call score of the fitted dose curve at least 0.9, where 1 is the maximum; inactive = score below 0.9.

Assay: ATG_E_Box_CIS: Attagene CIS-FACTORIAL HepG2 Assay for human Enhancer Box (E-box) (AID 2282936)
Details: HepG2 E-box cis-reporter transcription, actives raise or lower the signal
Protocol: ATG_CIS is a cell-based, multiplexed-readout assay that uses HepG2, a human liver cell line, with measurements taken at 24 hours after chemical dosing in a 24-well plate.ATG_E_Box_CIS is one of 52 assay component(s) measured or calculated from the ATG_CIS assay. It is designed to make measurements of mRNA induction, a form of inducible reporter, as detected with fluorescence intensity signals by Reverse transcription polymerase chain reaction (RT-PCR) and Capillary electrophoresis technology.Data from the assay component ATG_E_Box_CIS was analyzed into 1 assay endpoint. This assay endpoint, ATG_E_Box_CIS, was analyzed with bidirectional fitting relative to DMSO as the negative control and baseline of activity. Using a type of inducible reporter, measures of mRNA for gain or loss-of-signal activity can be used to understand the reporter gene at the transcription factor-level as they relate to the gene USF1. Furthermore, this assay endpoint can be referred to as a primary readout, because this assay has produced multiple assay endpoints where this one serves a reporter gene function. To generalize the intended target to other relatable targets, this assay endpoint is annotated to the dna binding intended target family, where the subfamily is basic helix-loop-helix protein.
Human liver HepG2 cells are transiently transfected with multiple reporter transcription units (MRTUs) in 6-well plates using FuGene 6 reagent (Roche; 3 ml FuGene/1 mg DNA). The MRTU constructs are regulated by a cis-regulating element (promoter). […] A major difference between the CIS and TRANS system is that in CIS activities of endogenous TFs are measured, whereas the TRANS assay evaluates changes in activities of exogenous, chimeric NR-Gal4 proteins. […] At the end of 24 hour incubation, total RNA was isolated using TriZol reagent (Invitrogen). The isolated RNA is then reverse-transcribed using oligo(dT) primer and Mo-MLV reverse transcriptase (Invitrogen) with DNAse I (Ambion) treatment for 30 min. The one-tenth of the produced cDNA was amplified by PCR using Taq DNA polymerase (Invitrogen) and two reporter sequence-specific primers. The PCR products were fluorescently labeled by primer extension with 6-arboxyfluorescein (6-FAM) 5'-labeled reporter sequence-specific primer (2 min at 95 C, 20 s at 68 C and 10 min at 72 C) and these products were digested with 5U of HpaI (New England Biolabs) for 2h at 37 C. The fragments were purified using Qiaquick PCR columns (Qiagen), analyzed on an ABI 3130xL genetic analyzer (Applied Biosystems) with peak positions identified by using a set of X-rhodamine (ROX)-labeled MapMarker1000 molecular weight standards (BioVentures). The raw capillary electrophoresis data was processed using Attagraph software (Attagene).

| SMILES | outcome | AC50 |
| --- | --- | --- |
| C=Cc1ccc(C(C)(C)C)cc1 | inactive |  |
| CCCCSCCCC | inactive |  |
| Cc1cc(C)nc(NS(=O)(=O)c2ccc(N)cc2)n1 | inactive |  |
| CCCCN(CCCC)C(=O)N(CCCC)CCCC | inactive |  |
| COC(C)(C)CC(C)=O | inactive |  |
| C=CCN(CC=C)CC=C | inactive |  |
| CCC(C)=O | inactive |  |
| CCc1ncc(C)[nH]1 | inactive |  |
| CCCCC(CC)COC(=O)c1ccc(O)cc1 (stereo not given) | inactive |  |
| C=C(C)C1CC=C(C)C(=O)C1 (stereo not given) | inactive |  |
| CCC(=O)OCCOc1ccccc1 | inactive |  |
| Cc1occc(=O)c1OC(=O)C(C)C | inactive |  |
| Oc1c(Cl)cc(Cl)c(Cl)c1Cc1c(O)c(Cl)cc(Cl)c1Cl | inactive |  |
| CC(=O)NCCO | inactive |  |
| CC1(C)CCC[C@]2(C)[C@H]3CCO[C@]3(C)CC[C@@H]12 |  | 58.3 µM (active) |
| C1CCOC1 | inactive |  |
| CS(=O)(=O)c1ccc(Cl)cc1 | inactive |  |
| C=C(C)C(=O)OCCOCCOCCOC(=O)C(=C)C | inactive |  |
| O=C(O)CNc1ccccc1 | inactive |  |
| CC(=O)O[C@@H]1CC2CCC1(C)C2(C)C (stereo not given in full) | inactive |  |

| SMILES | outcome | AC50 |
| --- | --- | --- |
| CCOC(=O)CN | inactive |  |
| Cc1ccc(S(N)(=O)=O)cc1 | inactive |  |
| C=CC(C)C#N (stereo not given) | inactive |  |
| COc1ccc(CCC(C)=O)cc1 | inactive |  |
| c1ccc(Oc2ccccc2)cc1 | inactive |  |
| CC(C)CC(C)CC(O)CC(C)C (stereo not given) | inactive |  |
| CCCCCCCCCCCCCCN(CCO)CCO | inactive |  |
| Nc1ccc(Cl)c([N+](=O)[O-])c1 | inactive |  |
| CCCCCc1ccco1 | inactive |  |
| CCCCOC(=O)CCCCCCCC(=O)OCCCC | inactive |  |
| NCc1ccco1 | inactive |  |
| ClC(c1ccccc1)(c1ccccc1)c1ccccc1 | inactive |  |
| N#Cc1ccc(CC(=O)c2cccc(C(F)(F)F)c2)cc1 |  | 170 µM (active) |
| OCC#CCO | inactive |  |
| O=C(O)CCCCCCCCC(=O)O | inactive |  |
| OCCCCC(O)CO (stereo not given) | inactive |  |
| CCCCCCC(C)(C)S | inactive |  |
| CCc1ccc(O)c(OC)c1 | inactive |  |
| CCCCC(CC)(CO)CO | inactive |  |
| N#Cc1cscn1 | inactive |  |
